# Screening data: PubChem, The Scripps Research Institute Molecular Screening Center
# An excerpt weighted towards active compounds, which were near 3.1% of everything screened.
# PAFAH2 inh: PAFAH2 (human) inhibition | Q99487 | recombinant PAFAH2, FP-rhodamine activity probe, fluorescence polarization | inhibition, % at 3.39 µM | hit rate 0.99% among 340,000;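 active means inhibition above the mean over all tested compounds plus 3 SD, cut at about 30% in these data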;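 further: inhibitors block probe labeling of enzyme so polarization drops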
# Rin1-Abl PPI inh: human Rin1-Abl interaction inhibition; TR-FRET Rin1/Abl binding, biochemical; P00519+Q13671; inhibition, % at 7.35 µM; hit rate 0.4% among 360,000; AID 588664; in the data active means inhibition above about 5%, passing the limit was not always enough
# pPAFAH inh: inhibitors of human plasma PAF acetylhydrolase (pPAFAH) | Q13093 | recombinant pPAFAH, FP-rhodamine probe fluorescence polarization | inhibition, % at 3.39 µM | hit rate 1.5% among 330,000 | AID 463082;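 active means inhibition above the mean inhibition across the screen plus 3 SD, cut at about 25% in these data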;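 further: inhibitors block binding of the rhodamine activity-based probe so polarization drops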
# E coli Lon inh: inhibits E. coli Lon protease; P0A9M0; purified E. coli Lon protease, fluorescence polarization; inhibition, % at 7.94 µM; hit rate 0.42% among 360,000; in the data active means inhibition above about 13%, passing the limit was not always enough
# Target sequence (P0A9M0 whole entry, looked up): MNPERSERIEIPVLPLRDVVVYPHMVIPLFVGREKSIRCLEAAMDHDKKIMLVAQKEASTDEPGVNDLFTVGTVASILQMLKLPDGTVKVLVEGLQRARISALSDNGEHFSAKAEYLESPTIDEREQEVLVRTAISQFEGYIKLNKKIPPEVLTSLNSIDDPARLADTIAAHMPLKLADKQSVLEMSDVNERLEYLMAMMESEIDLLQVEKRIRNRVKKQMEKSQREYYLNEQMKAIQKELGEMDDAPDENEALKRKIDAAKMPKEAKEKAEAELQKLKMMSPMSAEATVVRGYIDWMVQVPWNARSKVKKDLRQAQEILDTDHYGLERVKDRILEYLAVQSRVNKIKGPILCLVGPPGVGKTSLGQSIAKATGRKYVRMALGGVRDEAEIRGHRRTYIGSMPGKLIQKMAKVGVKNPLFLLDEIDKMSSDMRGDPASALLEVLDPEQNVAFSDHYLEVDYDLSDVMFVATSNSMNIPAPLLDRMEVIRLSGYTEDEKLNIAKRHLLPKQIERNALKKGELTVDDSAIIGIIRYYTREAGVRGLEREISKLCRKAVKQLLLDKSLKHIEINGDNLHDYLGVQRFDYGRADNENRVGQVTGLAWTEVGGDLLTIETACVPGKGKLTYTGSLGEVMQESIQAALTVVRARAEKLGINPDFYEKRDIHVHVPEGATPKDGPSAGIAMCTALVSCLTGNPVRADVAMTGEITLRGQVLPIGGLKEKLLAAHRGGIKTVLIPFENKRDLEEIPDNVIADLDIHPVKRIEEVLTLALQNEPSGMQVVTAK
# PAFAH1B3 inh: blocks human PAF acetylhydrolase 1B catalytic subunit 3; recombinant PAFAH1B3, FP-rhodamine probe, fluorescence polarization; inhibition, % at 3.39 µM; hit rate 0.28% among 340,000; AID 492972;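 active means inhibition above the screen-wide average of all tested compounds plus 3 SD, cut at about 25% in these data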
# PAFAH1B2 FP inh: blocks human PAF acetylhydrolase 1b catalytic subunit 2. P68402. recombinant PAFAH1B2, FP-rhodamine activity probe, fluorescence polarization. inhibition, % at 3.39 µM. hit rate 1.2% among 340,000. AID 492953;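 active means inhibition above the mean of all tested compounds plus 3 SD, cut at about 24% in these data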
# A number is an active result; n = inactive; x = not tested or not shown.
SMILES,PAFAH2 inh,Rin1-Abl PPI inh,pPAFAH inh,E coli Lon inh,PAFAH1B3 inh,PAFAH1B2 FP inh
CN(CC(=O)NCc1ccc(F)cc1)Cc1ccc(Br)cc1,n,n,n,n,n,25
O=Nc1c(O)ccc2cc(S(=O)(=O)O)ccc12,n,n,x,n,n,n
CN(C)C(=O)c1ccc2c(c1[N+](=O)[O-])C(=O)c1ccccc1C2=O,n,n,n,n,n,n
CCn1nc(NS(=O)(=O)c2ccc([N+](=O)[O-])cc2)c2cc3cccc(C)c3nc21,n,n,28,n,n,n
O=[N+]([O-])c1ccccc1S(=O)(=O)NCCSc1ccccc1,n,n,n,n,n,29
O=C1NC(c2ccccc2)=N/C1=C/c1ccco1,n,n,n,n,n,n
O=C(CSc1nc(O)cc(=O)n1-c1ccccc1)c1ccc(Br)cc1,n,n,25,n,n,n
CC(=O)c1ccc(NS(=O)(=O)c2ccc(CC(C)C)cc2)cc1,n,n,n,n,n,28
Cc1cccc(NS(=O)(=O)c2ccc3c(c2)CCC(=O)N3)c1,n,n,28,n,n,n
CCN1C(=O)/C(=C\c2ccc(-c3cccc(C(=O)OC)c3)o2)SC1=Nc1ccc(C(=O)O)cc1,x,x,n,x,x,x
N/C(=N\OC(=O)CCC1CCCCC1)c1ccc([N+](=O)[O-])cc1,n,n,n,n,n,25
Cc1ccc(CS(=O)(=O)Cc2ccc(C(=O)NCCCN3CC(C)CC(C)C3)o2)cc1 (stereo unspecified),n,n,31,n,n,n
COc1ccc(CCNC(=O)c2nnc(Cc3c(F)cccc3Cl)o2)cc1OC,n,n,n,n,n,n
CCCCn1c(N)c(N(CC(C)C)C(=O)c2ccc(OC)c(S(=O)(=O)N3CCOCC3)c2)c(=O)[nH]c1=O,n,n,x,n,n,n
Cc1ccc(C(=O)N/C(=C/c2ccc(N(C)C)cc2)C(=O)NCC2CCCO2)cc1 (stereo unspecified),n,n,n,n,n,n
O=C(CSCc1ccc(Cl)cc1)NCc1ccc2c(c1)OCO2,n,n,n,n,n,26
CC(C)(C)NC(=O)CN(CCN1CCOCC1)C(=O)CNS(=O)(=O)c1ccccc1,n,n,n,n,n,n
CN(C)S(=O)(=O)c1ccc(C(=O)OCc2nnc(-c3ccccc3)o2)cc1,n,n,n,n,n,n
O=C(NCc1ccccn1)c1ccc(OC2CCN(Cc3ccc(F)cc3F)CC2)cc1,n,n,n,n,n,n
CCOC(=O)c1c(N)sc(C(O)(C(F)(F)F)C(F)(F)F)c1-c1ccccc1,n,n,n,n,n,n
O=C(CSc1ccc(Cl)cc1)Nc1ccc(N2CCN(C(=O)c3ccco3)CC2)cc1,n,n,n,n,n,26
O=C(COC(=O)Cc1ccc(Cl)cc1)Nc1ccc(OC(F)F)cc1,n,n,29,n,n,n
CCOc1ccc(CN(C)CC(=O)Nc2cccc(S(=O)(=O)N(C)c3ccccc3)c2)cc1,n,n,28,n,n,n
COC(=O)C1=C(C)N(CCCC(=O)O)C(=O)NC1c1cc2c(cc1[N+](=O)[O-])OCO2 (stereo unspecified),n,n,30,n,n,n
O=C(COC(=O)Cc1ccc(Br)cc1)NCC1CCCCC1,n,n,31,n,n,n
SMILES,PAFAH2 inh,Rin1-Abl PPI inh,pPAFAH inh,E coli Lon inh,PAFAH1B3 inh,PAFAH1B2 FP inh
Cc1ccc(S(=O)(=O)c2nc(S(=O)(=O)c3ccccc3)sc2N2CCN(C)CC2)cc1,n,n,31,n,n,n
COc1cccc(-c2cc(C(F)(F)F)c3c(N)c(C#N)sc3n2)c1,x,x,n,x,x,x
CCC(CO)Oc1cc(NCc2ccccc2Cl)c2ncn(C(C)C)c2c1 (stereo unspecified),n,n,n,n,n,n
CCCn1c(=S)[nH]c2cc(C(=O)N3CCN(C(=O)OCC)CC3)ccc2c1=O,n,n,n,n,n,n
CC(=O)N1c2ccc(S(=O)(=O)NCCC(=O)NCCc3ccc(Cl)cc3)cc2CC1C (stereo unspecified),n,n,n,n,n,n
CCN(CC)C(=O)C1=C(C)N(Cc2ccccc2)C(=O)C(CC(=O)NCCc2ccccn2)C1 (stereo unspecified),x,n,x,n,x,x
COC(=O)c1ccc2c(CCO)c[nH]c2c1,n,n,n,n,n,n
CC(C)(C)OC(=O)NCCCCC1=CC2=CC(=O)C(C)(OC(=O)c3cnc4ccccc4n3)C(=O)C2=CO1 (stereo unspecified),x,x,41.6,x,x,x
CC/C(=N\Nc1ccnc2cc(Cl)ccc12)c1ccc(O)cc1,n,n,n,n,n,n
CCCOc1ccc(C(CC(=O)O)NC(=O)C(c2ccccc2)c2ccccc2)cc1 (stereo unspecified),n,n,n,n,n,26
CCOC(=O)Cc1ccc(NCc2ccc(Cl)cc2)cc1,n,n,n,n,n,24
Cc1ccc(CN2CCC2(C)C(=O)NC2CCc3ccccc32)cc1 (stereo unspecified),x,n,x,n,x,x
O=C(O)c1[nH]c2ccc(Br)cc2c1CCN1C(=O)c2cccc([N+](=O)[O-])c2C1=O,n,n,n,n,n,53
O=C(c1ccc(F)cc1)N1CCN(S(=O)(=O)c2ccc3c(c2)OCCO3)CC1,x,n,x,n,x,x
COc1cc(C(=O)ON=C2C(C)=CC(=O)C=C2C)cc(OC)c1OC,83,n,n,n,n,n
Nc1c(N2CCCC2)cc(Cl)c2nonc12,35,n,n,n,66,n
COc1cccc(C(=O)NCC(=O)OCC(=O)NC2CCCCC2)c1,n,n,n,n,n,n
CN(c1ccc(Cl)cc1)c1cc(=O)n(C)c2ccccc12,n,n,n,n,n,29
O=C(NCCc1ccc(Cl)cc1Cl)c1ccc2nc[nH]c2c1,n,n,n,n,n,29
COc1cc(/C=N/NC(=O)c2ccc(COc3ccccc3Cl)o2)cc(Br)c1O,n,n,32,n,n,n
CC(NC(N)=O)C12CC3CC(CC(C3)C1)C2 (stereo unspecified),n,n,n,n,n,26
O=C(CCc1ccccc1)N=C1SC2CS(=O)(=O)CC2N1c1ccccc1 (stereo unspecified),n,n,n,n,n,n
O=C(COC(=O)c1cnccn1)c1ccc(Br)cc1,n,n,n,n,n,26
O=C(COC(=O)Cc1ccc(Br)cc1)NC1CCCCC1,n,n,30,n,n,n
COCCn1c(C)c(C)c(S(=O)(=O)c2ccccc2)c1N,59,n,n,n,41,41
SMILES,PAFAH2 inh,Rin1-Abl PPI inh,pPAFAH inh,E coli Lon inh,PAFAH1B3 inh,PAFAH1B2 FP inh
CC1CCCN(C(=O)COC(=O)Cc2c[nH]c3ccccc23)C1 (stereo unspecified),n,n,n,n,n,n
CC1CC(C)CN(S(=O)(=O)c2ccc(C(=O)NNC(=O)c3ccccc3F)cc2)C1 (stereo unspecified),n,n,n,n,n,26
Cc1ccc(C)c(S(=O)(=O)N2CCN(C(=O)/C=C/c3ccco3)CC2)c1,n,n,30,n,n,n
CCN=c1scc(-c2cccs2)n1/N=C/c1cc(OC)ccc1O,n,n,n,n,n,n
O=C(Nc1ccccc1)Nc1ncc([N+](=O)[O-])s1,n,n,x,n,n,n
CC1=CCC(C(=O)O)C(C(=O)Nc2ccc(-c3nc4ccc(C)cc4s3)cc2)C1 (stereo unspecified),n,n,34,n,n,n
